From PubChem BioAssay AID1851 (National Center for Advancing Translational Sciences (NCATS), 2009) come the findings set out here.

The whole screen tested about 16,000 compounds, of which about 5,100 (32%) were called active. Roughly 25% stayed inconclusive and do not appear here. The list shows a part of the results. A number with no mark means an inactive call. Calls follow the shape of the dose curve; as a rule, active = well fitted curve in the direction sought with a large enough effect; inconclusive = small, poorly fitted or top-dose-only effect, or effect the other way; inactive = no such curve, though single readings can be large or run the other way.
% is scaled to controls: 0 for no effect and ±100 for the full control effect.

Sequence of Cytochrome P450 3A4 (Homo sapiens) (P08684 whole entry, looked up): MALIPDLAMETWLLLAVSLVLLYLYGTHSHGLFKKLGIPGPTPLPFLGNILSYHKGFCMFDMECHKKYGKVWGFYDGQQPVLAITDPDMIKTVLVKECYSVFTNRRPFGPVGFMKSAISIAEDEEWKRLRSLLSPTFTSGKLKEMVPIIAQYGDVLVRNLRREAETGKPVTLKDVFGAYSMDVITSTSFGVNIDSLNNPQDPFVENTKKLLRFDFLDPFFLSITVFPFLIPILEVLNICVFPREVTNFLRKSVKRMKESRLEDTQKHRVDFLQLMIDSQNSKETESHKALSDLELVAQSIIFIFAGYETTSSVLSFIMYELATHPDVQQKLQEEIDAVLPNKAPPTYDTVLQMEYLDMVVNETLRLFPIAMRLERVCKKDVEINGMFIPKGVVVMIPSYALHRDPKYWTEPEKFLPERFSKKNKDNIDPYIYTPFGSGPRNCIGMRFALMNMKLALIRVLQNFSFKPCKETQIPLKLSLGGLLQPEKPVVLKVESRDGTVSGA

The assay has as its target Cytochrome P450 3A4 (Homo sapiens) (UniProt P08684). The assay can be described thus: Cytochrome panel assay with activity outcomes. The settings on record: recombinant CYP, pro-luciferin dealkylation, luminescence, p450-cyp3a4; series mostly up to 57.1 µM; activity, negative = inhibition: at the top concentration.
For `Cc1ccc2c(c1)N(CC(=O)NC1CCC(C)CC1)C(=O)CO2` (stereo not given), the concentration at half-maximal activity (AC50) (in general, the concentration at which the activity in the assay is half-maximal) is 7.08 µM (active).

In the case of `CN(C)c1nc(C#N)nc(N2CCOCC2)n1`, the “activity, negative = inhibition” value is 2.43%.

For `COc1ccc(C(=O)N2CCC3(CCCN(C(=O)Nc4cccc(F)c4)C3)CC2)cc1`, the half-maximal activity concentration (AC50) was 12.6 µM (active).

Consider `Cc1cc(/C=N/n2cnnc2)c(C)n1-c1ccc(OCc2ccccc2F)cc1`, for which the concentration at half-maximal activity (AC50) is 0.224 µM (active).

Regarding `O=C(Oc1ccccc1)N1CCC[C@@]2(CCN(c3ccncc3)C2)C1`, the concentration at half-maximal activity (AC50) is 12.6 µM (active).

On to `COC(=O)c1c(-c2ccccc2)csc1NC(=O)CSc1ncnc2sc(C)c(C)c12`, for which the concentration at half-maximal activity (AC50) was 8.91 µM (active).

For `O=C(CSCc1ccccc1Cl)NNC(=S)Nc1ccccc1`, the concentration at half-maximal activity (AC50) is 4.47 µM (active).

As to `c1ccc(-c2nc(-c3cccs3)[nH]c2-c2ccccc2)cc1`, the AC50 is 11.2 µM (active).

For `CN1CCN(NC(=O)c2cccc(F)c2)CC1`, the “activity, negative = inhibition” value was -1.37%.

Turning to `Cc1cc(C)c(NC(=O)C(C)Sc2nnc(-c3ccco3)n2-c2ccccc2)c(C)c1` (stereo not given), the half-maximal activity concentration (AC50) is 3.55 µM (active).

For the compound `CN(Cc1ccccc1)c1nc(-c2ccc([N+](=O)[O-])cc2)nc2ccccc12`, the AC50 was 1.12 µM (active).

For `O=C(c1ccncc1)N1CCC2(CC1)CN(c1ccccc1)C2`, the “activity, negative = inhibition” value is -28.5%.

`Clc1cccc(N/N=C/c2ccc(N3CCOCC3)cc2)c1`: the activity, negative = inhibition was -10.2% [at 2.29 µM].

As to `CC1(C)C(=O)N(CCN2CCC(C(=O)c3ccc(F)cc3)CC2)c2ccccc21`, the AC50 was 15.8 µM (active).

With `COc1ccc(NS(=O)(=O)c2ccc(NC(=O)c3cnn4c(C(F)F)cc(-c5ccc(C)cc5)nc34)cc2)cc1`, the AC50 is 1.26 µM (active).

With `COc1ccccc1/C=C/C(=O)c1c2c(c(C)[nH]c1=O)CCCC2`, the half-maximal activity concentration (AC50) is 3.98 µM (active).

Consider `COc1ccccc1-c1nccc(-n2ccnc2)n1`, for which the concentration at half-maximal activity (AC50) is 1.58 µM (active).

With `O=C1CC(=O)C(n2cncn2)C(c2cccc(Cl)c2)C1` (stereo not given), the AC50 is 0.501 µM (active).

For `c1cncc(-c2cncnc2NCc2cccs2)c1`, the AC50 is 2 µM (active).

Turning to `CCNc1ncc2nc(-c3ccc(F)cc3)c(=O)n(C[C@H]3CCCO3)c2n1`, the AC50 result is “inactive”.

As for `O=C1C(C2=NC(C(=O)O)C3C(=O)N(c4ccc(Cl)cc4)C(=O)C23)=C(O)c2ccccc21` (stereo not given), the “activity, negative = inhibition” value is 16.7%.

Consider `O=Nc1ccc(NOC(=O)c2ccc(Br)cc2)cc1`, for which the “activity, negative = inhibition” value is 8.94%.

As to `Cn1ncc([N+](=O)[O-])c1C(=O)N1CCOCC1`, the activity, negative = inhibition was -9.46% [at 2.29 µM].

Regarding `COc1cccc(Nc2ncc3nc(-c4ccccc4)c(=O)n(Cc4cccs4)c3n2)c1`, the “activity, negative = inhibition” value is -21.3%.

Turning to `COc1ccc(CNc2cc(-c3ccccc3Cl)ncn2)c(OC)c1`, the AC50 was 6.31 µM (active).

`COc1ccc(-c2nnc(SCc3cccc(C)c3)n2N)cc1`: the half-maximal activity concentration (AC50) was 10 µM (active).

With `N#CC1=C(N)OC2=C(C(=O)CCC2)C12CCC1(CC2)OCCO1`, the “activity, negative = inhibition” value was -15.2%.

As for `c1ccc2sc(SCSc3nc4ccccc4s3)nc2c1`, the AC50 was 3.16 µM (active).

With `Cc1cccc(C(=O)NN(C)c2nc(-c3ccccc3)nnc2C(F)(F)F)c1`, the “activity, negative = inhibition” value was -22.4%.

Consider `CC(C)(C)N1C(=O)[C@H]2[C@H]3[C@H](O)[C@H](O)C/C(=N/NC(=O)OCc4ccccc4)[C@H]3CC[C@@H]2C1=O`, for which the “activity, negative = inhibition” value was -22.6% [at 11.4 µM].

Take `Cc1ccc(S(=O)(=O)Oc2cc(N)c3c(n2)CCC3)cc1`: the “activity, negative = inhibition” value is -14.1% [at 11.4 µM].

For the compound `COC(=O)C/C=C1\c2ccccc2[C@H](OC)[C@H]1C`, the activity, negative = inhibition was -2.89% [at 11.4 µM].

As for `COc1ccc(CC(=O)NC(=S)Nc2ccc(S(=O)(=O)NC(C)(C)C)cc2)cc1`, the half-maximal activity concentration (AC50) is 6.31 µM (active).

As for `CCCCNC(=O)CSc1nc2ccccc2c(=O)n1CCNC(C)=O`, the AC50 is 25.1 µM (active).

Turning to `COc1ccc(NC(C)=O)cc1NC(=O)CN1CCN(CC(=O)Nc2ccccc2Cl)CC1`, the concentration at half-maximal activity (AC50) was 12.6 µM (active).

Turning to `COc1ccc(C(=O)c2ccc(OC)c(OC)c2)cc1OC`, the half-maximal activity concentration (AC50) is 15.8 µM (active).

On to `CCCS(=O)(=O)N1CCCC(C(=O)NCC2CCCO2)C1` (stereo not given), for which the “activity, negative = inhibition” value is 1.91%.

As for `O=C(O)Cn1c(-c2ccccc2)nc2ccccc21`, the “activity, negative = inhibition” value is 3.83%.

For `c1ccc(C2CCC(N3CCC(N4CCCCC4)CC3)CC2)cc1` (stereo not given), the activity, negative = inhibition is -4.19% [at 2.29 µM].

As for `C#CCOC(=O)Nc1ccc(=O)n(Cc2c(Cl)cccc2Cl)c1`, the “activity, negative = inhibition” value was -1.17%.

Consider `C[C@H](O/N=C1/[C@H]2O[C@@H]2[C@@H](O)[C@H]2[C@H]1CCn1c(=O)n(-c3ccccc3)c(=O)n12)c1cn([C@H]2COC[C@H]2O)nn1`, for which the activity, negative = inhibition was -7.71% [at 11.4 µM].

With `CCN(CC)CCCNC(=O)C1CCC(=O)N(c2ccc(OC)cc2)C1c1ccc(F)cc1` (stereo not given), the half-maximal activity concentration (AC50) is 15.8 µM (active).

With `O=C(N/N=C/c1ccc(O)cc1)c1ccc(COc2cc(Cl)ccc2Cl)o1`, the activity, negative = inhibition is -27.3% [at 2.29 µM].

As for `C#C[C@H](N)CCC(=O)O`, the “activity, negative = inhibition” value was -4.49%.

`COCC(=O)N1CCC2(CCCN(Cc3cc(C(F)(F)F)cc(C(F)(F)F)c3)C2)CC1`: the AC50 is 20 µM (active).

In the case of `COc1ccc(CNc2ncnc3ccc(-c4ccccc4C#N)cc23)c(OC)c1`, the half-maximal activity concentration (AC50) was 1 µM (active).

In the case of `CCCCCCCCn1cc(C(C)=O)c(=O)[nH]c1=O`, the activity, negative = inhibition was -12.5% [at 2.29 µM].

As to `CC1(C)C(=O)C(c2ccccc2)=C2CN3C(=O)N(CCc4ccccc4)C(=O)C3(Cc3ccc(C(F)(F)F)cc3)C=C21` (stereo not given), the AC50 is 2 µM (active).

Regarding `Cc1cnc(NC(=O)CCCc2nc3ccccc3s2)s1`, the AC50 is 2 µM (active).

In the case of `CN1CCN(c2nc(-c3cccc(C#N)c3)nc3ccccc23)CC1`, the half-maximal activity concentration (AC50) is 15.8 µM (active).

As to `CS(=O)(=O)N1CCC2(CCCN(c3ncccn3)C2)CC1`, the “activity, negative = inhibition” value is -23.3%.

Regarding `O=C(NNC(=O)c1ccccc1-n1cccc1)c1ccccc1`, the “activity, negative = inhibition” value was -20.3%.

On to `Cc1c(C=NCCOCc2ccccc2)cnn1C`, for which the “activity, negative = inhibition” value is -18.1%.

For the compound `N/C(=N\OC(=O)Cc1ccc(Cl)cc1)c1cccnc1`, the AC50 was 0.794 µM (active).

In the case of `C[C@@](N)(C(=O)O)c1ccc(P(=O)(O)O)cc1`, the “activity, negative = inhibition” value is -11.3%.

On to `O=C(O)CN1CCN(Cc2ccc(F)cc2Cl)C1=O`, for which the AC50 is 2.24 µM (active).

Consider `CN(C)c1ncc2nc(CCc3ccccc3)c(=O)n(CCc3ccccc3)c2n1`, for which the AC50 is 6.31 µM (active).

Consider `CCOC(=O)C1CCCN(S(=O)(=O)c2ccccc2)C1` (stereo not given), for which the “activity, negative = inhibition” value was -22.8%.

For the compound `Cc1ccc(C2C(=O)N(C3CCCC3)CC(=O)N2CC2COc3ccccc3O2)cc1` (stereo not given), the AC50 was 3.98 µM (active).

Turning to `COC(=O)/C=C/CSC1=N/C(=C/c2ccc(-n3cncn3)cc2)C(=O)N1`, the AC50 is 2 µM (active).
